PubChem BioAssay (NCI)
About 83,000 compounds went through this panel and 20% of them were active in at least one assay; those are over-represented in the sample as a whole.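 Assay: single dose, 48 h. Readout: percent growth (0 = no net growth; negative = cell death). Active: <10.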 A number with no mark means an inactive call. Activity calls are given as the source filed them.

What follows are compounds tested on HOP-62 NSCLC (assay: NCI-60 one-dose screen, 48 h (100 = growth as untreated, 0 = no growth, -100 = all killed)). Conditions: 10 µM unless noted.
Procedure: Growth inhibition of the HOP-62 human Non-Small Cell Lung tumor cell line is measured as a screen for anti-cancer activity. Cells are grown in 96 well plates and exposed to the test compound for 48 hours. Compounds are tested at a single concentration, which is 10^-5 M for most compounds. The reported endpoint is percent growth (GI% or GIPRCNT), where numbers from 0 - 100% represent growth inhibition, and numbers from -100% - 0 represent cell death. For example, a value of 40 represents 60% growth inhibition. A value of 0 means no net growth occurred over the course of the experiment. A value of -40 indicates 40% of cells at the beginning of the experiment died by the end of the experiment. A value of -100 means all cells are dead at the end of the experiment.
NCI-60 Human Tumor Cell Lines Screen was performed using the standard one-dose NCI protocol, which is described in more detail at https://dtp.cancer.gov/discovery_development/nci-60/default.htm.
Compounds with GIPRCNT values below 10 were considered active. Activity score was based on GIPRCNT using the following formula: […]
Score is 0 for GIPRCNT values of 100 or above, 50 for GIPRCNT values of 0, and 100 for GIPRCNT values of -100.

SMILES | growth
COc1ccc(/C(N)=N/C(N)=N/c2nc3ccccc3s2)cc1 | 24.5%
Nc1ccccc1NC(=O)c1ccc(NC(=O)C/C=C/c2cccnc2)cn1 | 27.1%
CCNC(=O)N1CCc2cc(OC)c(OCCc3ccc(OC)cc3)cc2C1c1ccc(OC)cc1C (stereo not given) | 20.3%
Nc1nc(-c2cccc([N+](=O)[O-])c2)c(N=Nc2ccccc2)s1 | 80.6%
COc1ccc2c(c1)c(-c1cc(N)n3nc(-c4cn(C)c5ccc(OC)cc45)cc3n1)cn2C | 103%
COC(=O)C[Se]C(=O)Cc1c(C)n(C(=O)c2ccc(Cl)cc2)c2ccc(OC)cc12 | 25.4%
CCn1c(SCC(=O)Nc2cccc(C(=O)/C=C/c3cc(OC)c(OC)c(OC)c3)c2)nc2ccccc2c1=O | 53.8%
CC/C(=C/c1c(O)cccc1OC)c1ccc2c(OC)cccc2[o+]1 | 101%
CNC(=O)c1cc(-c2ccc(NS(=O)(=O)c3ccc(C)cc3)cc2)nc2cccnc12 | 99.7%
CCN(CC)c1cn(-c2ccc(S(N)(=O)=O)cc2)nn1 | 112%
CN1CCN(c2ccc(/C=N/n3cnc4oc(-c5ccccc5)cc4c3=N)cc2)CC1 | 84.2%
O=c1[nH]c2ccccc2cc1CSc1ccccc1Nc1nccc(-c2ccc(Cl)cc2)n1 | 95.6%
O=C(Nc1nonc1-c1ccccc1)c1ccc(C(F)(F)F)cc1 | 81.5%
COc1ccc(/C=C(/C)c2ccc3ccc(OC)cc3[o+]2)c(O)c1 | 92.1%
COc1ccc(/C=N/NC(=O)c2cn(C3CC3)c3c(OC)c(N4CC5CCCNC5C4)c(F)cc3c2=O)cc1 (stereo not given) | 101%
CC(=O)N1C(=S)NC(=O)C1CC(C)C (stereo not given) | 99.8%
COc1cc(/C=C2\C(=O)Nc3ccccc32)ccc1OCc1ccc(F)cc1 | 100%
CC(=O)c1ccc(Nc2nc(SCC(C)C)nc(-c3ccccc3)c2C#N)cc1 | 25.9%
CS(=O)(=O)c1ccc(-c2nn(-c3ccccc3)cc2/C=N/NC(=O)c2nc(N)n[nH]2)cc1 | 103%
N#Cc1c(NC(=O)c2cccc(C(F)(F)F)c2F)sc2c1CCC(=O)C2 | 19.4%

SMILES | growth
CNC(=O)c1cc(Oc2ccc3nc(NC(=O)c4cccc(OC(F)(F)F)c4)sc3c2)ccn1 | 78.5%
N#Cc1c(-c2cccs2)cc(-c2cnccn2)nc1SCC(=O)Nc1ccc(Br)cc1 | 71.3%
O=C(CN1CCN(c2cc(=O)[nH]c3ccc(F)cc23)CC1)Nc1ccc(Cl)cc1 | 43.9%
CN1CCN(Cc2ccc(NC(=O)c3cncc(C#Cc4cnc5ccc(NCCCO)nn45)c3)cc2C(F)(F)F)CC1 | -36.8% (active)
COc1ccc2c(c1)c(CC(=O)[Se]CCC#N)c(C)n2C(=O)c1ccc(Cl)cc1 | -48.1% (active)
CC(C)(C)c1ccc(C(=O)Nc2sc3c(c2C(N)=O)CCC(O)C3)cc1 (stereo not given) | 63%
Cc1cc(-c2ccc(Cl)cc2)n(Cc2nnc(SCC(=O)Nc3ccc(S(N)(=O)=O)cc3)n2C2CCCCC2)n1 | 114%
CS(=O)(=O)Nc1cc(-c2ccc3ncc(C#N)c(Nc4cccc(Cl)c4F)c3c2)cnc1Cl | -8.87% (active)
NC(N)=Nc1ccc(Oc2cccc(NC(N)=Nc3ccc(Br)c(C(F)(F)F)c3)c2)cc1 | 53.3%
NS(=O)(=O)c1ccc(Nc2nc(SCc3ccccc3)nc3ccccc23)cc1 | 86.2%
CCO/C=N/C1=C(C#N)C(c2ccc(Cl)cc2)c2sc3c(CC)cccc3c2O1 (stereo not given) | 45.1%
O=S(=O)(NCCCNc1nccc(-c2[nH]c(-c3ccccc3)nc2-c2ccc(Cl)c(O)c2)n1)c1ccc(Br)cc1 | 46.7%
Cc1ccc(-c2cc3nc(C(Cl)Cl)nc(C)n3n2)cc1 | 92.1%
Nc1nc(N)c2c(n1)NC(c1ccc(Cl)cc1)CC(c1ccc(Nc3nc(NCCO)nc(N4CCOCC4)n3)cc1)=N2 (stereo not given) | 80.2%
C#CCC#CCN1CCC[C@H]1C(=O)NCC(=O)OC | 104%
NC(N)=Nc1ccc(Nc2cccc(Oc3ccc(Cl)c(C(F)(F)F)c3)c2)cn1 | 17.4%
Cc1cccc2c3c(sc12)C(c1ccc(F)cc1)C(C#N)=C(/N=C/c1ccc(Cl)cc1)O3 (stereo not given) | 28%
C=CC(=O)N1CCC=C(c2cc3c(N[C@H](C)c4ccccc4)ncnc3[nH]2)C1 | 58.5%
Cc1ccc(CSc2nc(-c3ccc(Cl)cc3)c(C#N)c(N3CCOCC3)n2)cc1 | 110%
O=C(c1ccc(Cl)cc1)C1[C@H](c2ccc(Cl)cc2)[C@@H](c2ccccc2)NC12C(=O)Nc1ccccc12 (stereo not given in full) | 69.6%
